Sampled rows, rich in hits. Any-hit rate of the full collection: about 4.5%.
ERK AVP block: inhibitors of vasopressin-stimulated ERK signaling pathway; AID 995; hit rate 0.99% among 72,000; Potency, µM (top dose mostly 57.5 µM), usual class: inhibitors; HEK293-V1b, vasopressin-stimulated pERK AlphaScreen; note: nearly all actives have a fitted effect of over 55% in size
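V1b-HEK293 cells; cpd 30 min 37C; 25 nM vasopressin 5 min; lyse 10 min; AlphaScreen beads 5 hr RT. Normalized to DMSO basal and 25 nM vasopressin; AC50 by Hill fit.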
GBA mod: alters purified human glucocerebrosidase activity; hit rate 1.1% among 48,000; P04062; purified enzyme, resorufin glucoside fluorescence (screen aimed at inhibitors), 20 min; Potency, µM; in the data active = potency below about 15 µM; inconclusive = mostly about 16 µM to 33 µM;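 note: the screen sought inhibitors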
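Wild-type enzyme at 0.2 nM final in 50mM citric acid/KH2PO4, 10mM sodium taurocholate, 0.01% tween-20, pH 5.9, with resorufin beta-D-glucopyranoside at 30 uM final. Compounds titrated, 20 min at RT, red fluorescence read; AC50 from titration.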
HEK293 cAMP cs: raises cAMP in parental HEK293 cells, TSHR agonist counter-screen | AID 938 | hit rate 2.5% among 73,000 | parental HEK293 CNG cAMP sensor, membrane potential fluorescence | Potency, µM (top dose mostly 57.1 µM), most hits filed as activators; note: nearly all actives have a fitted effect of over 55% in size
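Parental HEK 293 cells stably expressing a modified CNG channel (no TSHR) report cAMP rise as membrane depolarization. Membrane potential dye with 100 uM RO 20-1724 was loaded for 60 min at room temperature, then compound added for 30 min; fluorescence read at 590 nm.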
TSHR agonist: activates the human thyroid stimulating hormone receptor; HEK293-CNG-TSHR cells (CNG channel as cAMP sensor), membrane potential dye, cAMP; AID 926; hit rate 0.48% among 73,000; Potency, µM (series often up to 57.1 µM), usual class: activators; active = well fitted activation curve with a large enough effect in the main read-out, with a control signal flat, not every such curve was filed as active; inconclusive = small, poorly fitted or top-dose-only effect, or a change in a side signal; inactive = no such curve, though single readings can be large or run the other way; reference of the percent scale not stated here;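 note: the control signal comes from parental cells without the receptor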
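HEK 293 cells stably expressing TSHR and a cAMP-gated CNG channel; parental CNG-only cells as counterscreen. Cells preloaded 60 min with membrane potential dye plus 100 uM RO 20-1724, then compound 30 min; fluorescence read at 590 nm.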
Casp7 inh: caspase-7 (human) inhibition, allosteric or competitive | Potency, µM (series often up to 57.5 µM), usual class: inhibitors | recombinant caspase-7, Ac-DEVD-AFC fluorescence rate | P55210 | hit rate 0.02% among 75,000 | AID 889; active = well fitted inhibition curve with a large enough effect in the main read-out, with a control signal flat, not every such curve was filed as active; inconclusive = small, poorly fitted or top-dose-only effect, or a change in a side signal
Target sequence (P55210 24-198 limits assumed): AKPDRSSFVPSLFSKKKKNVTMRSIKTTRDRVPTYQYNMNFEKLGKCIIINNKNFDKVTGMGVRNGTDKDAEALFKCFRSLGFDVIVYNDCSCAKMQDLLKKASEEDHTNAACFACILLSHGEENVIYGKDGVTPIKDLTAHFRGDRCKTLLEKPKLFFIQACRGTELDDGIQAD
Target sequence (P55210 207-303 limits assumed): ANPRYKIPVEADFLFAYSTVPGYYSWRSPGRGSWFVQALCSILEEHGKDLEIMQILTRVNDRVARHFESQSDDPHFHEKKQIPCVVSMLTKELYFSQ
Casp1 inh: caspase-1 (human) inhibition, allosteric or competitive; Potency, µM (doses to about 57.5 µM), hits mostly inhibitors; P29466; hit rate 0.03% among 75,000; Caspase-1 enzyme, Ac-WEHD-AFC fluorogenic rate
Target sequence (P29466 120-297 limits assumed): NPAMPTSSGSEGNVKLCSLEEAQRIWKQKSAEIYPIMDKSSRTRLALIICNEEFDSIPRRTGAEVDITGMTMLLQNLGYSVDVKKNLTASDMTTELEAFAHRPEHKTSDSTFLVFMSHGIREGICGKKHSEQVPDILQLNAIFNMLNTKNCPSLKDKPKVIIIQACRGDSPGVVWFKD
Target sequence (P29466 317-404 limits assumed): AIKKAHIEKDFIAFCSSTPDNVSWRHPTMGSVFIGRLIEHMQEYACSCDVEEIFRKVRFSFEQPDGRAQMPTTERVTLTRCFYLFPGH
Of the large screens only hits and unclear results are named; the others gave an inactive call. Unless noted, calls come from the whole dose curve; as a rule, active = well fitted curve in the direction sought with a large enough effect; inconclusive = small, poorly fitted or top-dose-only effect, or another doubt; inactive = no such curve, though single readings can be large; an effect the other way counts as inactive or inconclusive.

CCn1nnc(NC(=O)c2ccccc2Br)n1	HEK293 cAMP cs 32µM, TSHR agonist inconclusive
O=C(CCC1N=C2c3ccccc3N=C(SCc3ccc(Cl)cc3)N2C1=O)NCc1ccco1 (stereo not given)	HEK293 cAMP cs 20µM, TSHR agonist inconclusive
COc1ccc(-c2noc(CSc3nc4ccccc4c(=O)n3-c3ccccc3)n2)cc1OC	none (no result: Casp1 inh)
Cc1nnc(NC(=O)c2c(F)c(F)c(F)c(F)c2F)s1	GBA mod inconclusive
COC(=O)c1ccc(NC(=O)C2CCCN2S(=O)(=O)c2ccc(OC)cc2)cc1 (stereo not given)	none (no result: TSHR agonist)
CN1CCCC2(CCN(C(=O)c3cc(C(F)(F)F)cc(C(F)(F)F)c3)CC2)C1	HEK293 cAMP cs inconclusive, TSHR agonist inconclusive (no result: GBA mod)
Cc1ccc(NC(=O)NC2=N/C(=C(/C#N)C(=O)N3CCCC3)c3ccccc32)cc1	GBA mod 9, TSHR agonist inconclusive
CCCC[C@@H]1C[C@H]1C(NC(=O)Cc1ccccc1)c1ccc(-c2ccccc2)cc1 (stereo not given in full)	TSHR agonist 1µM (no result: GBA mod)
C=C1C(CCl)(CCl)C2(Cl)C(Cl)C(Cl)C1(Cl)C2(Cl)Cl (stereo not given)	TSHR agonist 40µM (no result: GBA mod)
COc1ccc(N2CCN(c3oc(-c4ccccc4OC)nc3C#N)CC2)cc1	ERK AVP block inconclusive
COc1cccc(OCC(O)CN(CCO)Cc2ccccc2)c1 (stereo not given)	GBA mod 13, HEK293 cAMP cs inconclusive, TSHR agonist inconclusive
Clc1ccccc1CSc1nnc(-c2cccnc2)n1Cc1ccco1	none (no result: TSHR agonist)
COc1cccc(-c2cc(C(F)(F)F)n3ncc(C(=O)NCC4CCCO4)c3n2)c1 (stereo not given)	GBA mod inconclusive, HEK293 cAMP cs inconclusive, TSHR agonist inconclusive, Casp7 inh inconclusive (no result: Casp1 inh)
COc1ccccc1CNc1ncnc2ccc(-c3ccc(C(=O)N(C)C)cc3)cc12	ERK AVP block inconclusive (no result: GBA mod, TSHR agonist)
CCc1cc2cc(C(=O)N3CCN(Cc4ccccc4)CC3)sc2s1	ERK AVP block inconclusive, HEK293 cAMP cs 31.6µM, TSHR agonist inconclusive (no result: GBA mod)
C[C@@]1(CCOCc2ccccc2)NC(=O)NC1=O	none (no result: GBA mod)
O=C(NCc1cccnc1)c1ccc(COc2ccccc2Br)o1	none
CCCn1c(=O)c(C(=O)Nc2ccccc2C(=O)OC)c(O)c2ccccc21	GBA mod 14
COc1cccc(Cn2c(Oc3cccc(C)c3)nc3c2c(=O)n(C)c(=O)n3C)c1	HEK293 cAMP cs 25µM, TSHR agonist inconclusive
CCCS(=O)(=O)NCCc1csc(-c2cccnc2)n1	none (no result: ERK AVP block, GBA mod)
CC(C)C[C@@H](CC(=O)N[C@@H](CCCN)CC(=O)N[C@@H]1CCCC[C@H]1C(=O)N[C@H](CC(=O)N[C@@H](CCC(=O)O)CC(=O)O)Cc1ccccc1)NC(=O)[C@@H]1CNCC[C@H]1N	none (no result: ERK AVP block, GBA mod, TSHR agonist, Casp7 inh, Casp1 inh)
COC(=O)[C@@]1(Cc2ccc(F)cc2)[C@H]2c3cc(C(=O)N4CCCC4)n(Cc4cccc5ccccc45)c3C[C@H]2CN1C(=O)c1ccccc1	HEK293 cAMP cs inconclusive, TSHR agonist inconclusive (no result: GBA mod)
CC(C)CC(c1nnnn1Cc1ccco1)N1CCN(c2cccc(Cl)c2)CC1 (stereo not given)	HEK293 cAMP cs 10µM, TSHR agonist inconclusive
CC(CCC(=O)O)(c1cc(Br)c(O)c(Br)c1)c1cc(Br)c(O)c(Br)c1	HEK293 cAMP cs 1.3µM, TSHR agonist inconclusive (no result: GBA mod)
Cc1noc(C)c1C(=O)N1CCC[C@@]2(CCN(C(=O)NC(C)C)C2)C1	none (no result: GBA mod)
CS(=O)(=O)Nc1cccc(-c2nc(Nc3ccc(F)cc3)c3ccccc3n2)c1	ERK AVP block inconclusive, TSHR agonist 25µM (no result: GBA mod)
Cn1c(=O)c2c(nc(NCc3ccco3)n2C)n(C)c1=O	none
Nc1[nH]c(=O)nc2c1ncn2[C@H]1O[C@@H](CO)[C@@H](O)[C@@H]1O	none (no result: GBA mod)
CCCCC[C@H](O)c1cccc(OCc2ccc3ccccc3n2)c1	ERK AVP block inconclusive, HEK293 cAMP cs 20µM, TSHR agonist inconclusive (no result: GBA mod)
COc1ccc(CCNc2ncnc3c2oc2ccccc23)cc1OC	ERK AVP block 32µM, HEK293 cAMP cs 13µM, TSHR agonist inconclusive
COc1ccc(CN(C(=O)c2ccco2)c2ccc(Br)cc2)cc1OC	ERK AVP block inconclusive, HEK293 cAMP cs 32µM, TSHR agonist inconclusive
COC(=O)Nc1nc2c(C)cccc2s1	none
Cn1cccc1C(=O)N1CCC2(CC1)CN(c1ccccn1)C2	none (no result: GBA mod, Casp1 inh)
CN(C)S(=O)(=O)c1cc(C(=O)NCCCn2ccc3ccccc32)ccc1Cl	ERK AVP block inconclusive, HEK293 cAMP cs 25µM, TSHR agonist inconclusive (no result: GBA mod)
Cc1cccc(OCc2nnc(SCc3cc(=O)n4cc(Br)ccc4n3)o2)c1	HEK293 cAMP cs 12.6µM, TSHR agonist inconclusive
c1ccc(-n2cccc2CNC2CCCCC2)cc1	HEK293 cAMP cs 25µM, TSHR agonist inconclusive
Clc1ccc(-c2nnc3sc(-c4ccc(Br)o4)nn23)cc1	none (no result: TSHR agonist)
COc1ccc([C@@H]2CC(=O)c3c(O)cc(O[C@@H]4O[C@@H](CO[C@@H]5O[C@@H](C)[C@@H](O)[C@@H](O)[C@H]5O)[C@@H](O)[C@@H](O)[C@H]4O)cc3O2)cc1O	none (no result: ERK AVP block, GBA mod, Casp7 inh, Casp1 inh)
Cn1cc(C(=O)c2ccc(F)cc2)cc1-c1nc2ccccc2n1C	ERK AVP block 25µM, HEK293 cAMP cs inconclusive, TSHR agonist inconclusive (no result: GBA mod)
O=C(NCc1ccc2c(c1)OCO2)c1ccc(COc2cccc(Cl)c2)o1	ERK AVP block inconclusive, HEK293 cAMP cs 20µM, TSHR agonist inconclusive
Cc1cc(C(=O)COC(=O)c2ccc3c(c2)OCO3)c(C)n1Cc1cccs1	GBA mod 14, HEK293 cAMP cs inconclusive, TSHR agonist inconclusive
COC(=O)c1ccc(CSc2nc3ccccc3c(=O)n2Cc2ccco2)o1	HEK293 cAMP cs 7.9µM, TSHR agonist inconclusive
CCOC(=O)c1[nH]c(C)c(C(=O)c2cc(F)ccc2F)c1C	ERK AVP block 20µM, TSHR agonist 32µM
O=S(=O)(c1ccccc1Cl)N1CCC(O)(c2ccc3c(c2)OCO3)CC1	ERK AVP block 32µM, GBA mod inconclusive
Cc1ccc(S(=O)(=O)N[C@H](C(=O)O)C(C)C)cc1	none (no result: GBA mod)
COc1ccc2[nH]cc(CCNc3cc(-c4ccccc4Cl)ncn3)c2c1	ERK AVP block inconclusive (no result: GBA mod)
CC(C)c1cccc2c([Si](C)(C)C)c3c(nc12)-c1cccc(=O)n1C3	HEK293 cAMP cs 25µM, TSHR agonist inconclusive, Casp7 inh inconclusive (no result: GBA mod, Casp1 inh)

Source: PubChem BioAssay
